From PubChem BioAssay

Assay: small-molecule binders of probe aNOTCH2, primary screen, biochemical, small-molecule microarray, 635/667 nm fluorescence (AID 1121);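 also: score merges feature fluorescence read at 667 nm with its signal to noise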
Conditions: higher = more signal

SMILES	composite z-score
O=C1C2C=CC(C(O)c3cc(C(F)(F)F)cc(C(F)(F)F)c3)N(Nc3ccc([N+](=O)[O-])cc3)C2C(=O)N1c1ccccc1 (centres undefined)	-0.0523
COCCOC(=O)N1C(=O)[C@@]2(c3cc(C#CC4(O)CCCCCC4)ccc31)[C@H](C(=O)N1CCCCCCC1)[C@H]1C(=O)O[C@H](c3ccccc3)[C@H](c3ccccc3)N1[C@@H]2c1ccc(OCCO)cc1	0.819
CC(C)CNC(=O)[C@@H]1c2ccccc2C(=O)N(Cc2cc(F)cc(C(F)(F)F)c2)[C@H]1c1ccc(CO)cc1	-0.0486
CCOC(=O)[C@H]1C/C=C/C[C@H](C(=O)OCC)C(=O)O[C@H]2[C@@H](OC)O[C@H](CO)[C@@H](OC(=O)CCc3ccccc3)[C@@H]2OC1=O	0.0519
C=CC[C@@]1(C(=O)O)N=C(c2ccc(OCCCO)cc2)O[C@@H]1c1ccccc1	0.247
CCOC(=O)[C@@H]1[C@@H]2C(=O)N(CC)C(=O)[C@@H]2C[C@@H]1Sc1ccccc1	-0.0297
CC(C)CN1C(=O)[C@@]2(c3ccc([N+](=O)[O-])cc3)CC(=O)N(CC34CC5CC(CC(C5)C3)C4)[C@@H]2c2ccc(CO)cc21	-0.189
C=CC[C@@]1(C(=O)N2CCCCC2)N=C(c2ccc(OCCCO)cc2)O[C@@H]1c1ccccc1	0.195
C=CCOC(=O)[C@H]1[C@@H]2C(=O)O[C@@H](c3ccccc3)[C@@H](c3ccccc3)N2[C@@H](c2ccc(OCCOC(=O)[C@H]3C[C@H]4C(=O)N[C@@H](Cc5ccccc5)C(=O)N4[C@H]3c3ccc(O)cc3)cc2)[C@]12C(=O)Nc1ccc(I)cc12	-0.11
